# Screening data from PubChem.
# Hits are enriched below; roughly 5.7% of the tested compounds scored in any of these assays.
# KB-3-1 tox: qHTS assay for MDR1-selective chemotherapeutics: Primary screen using the parental adenocarcinoma cell KB-3-1 | KB-3-1 viability, CellTiter-Glo ATP luminescence, 72 h | Potency, µM (doses to about 46.1 µM), hits mostly cytotoxic | 400,000 compounds, 1.4% hits | AID 1347075, 2019; further: nearly all actives have a fitted effect of over 60% in size
#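 Multi-concentration cytotoxicity screen in KB-3-1 cells grown in DMEM lacking phenol red with 10% FBS. After 72 h at 37 °C with compound, ATP-dependent luminescence was recorded.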
# HT1080 IDH1KD tx: qHTS for induction of synthetic lethality in tumor cells producing 2HG: qHTS for the HT-1080-IDH1KD cell line | Potency, µM (top dose mostly 46.1 µM), actives largely listed as cytotoxic | 360,000 compounds, 2% hits | HT-1080 IDH1 knockdown viability, ATP luminescence, 48 h
#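 In this qHTS, HT-1080 cells depleted of IDH1 are exposed for 48 h at 37 °C to compound titrations. Toxicity is scored from CellTiter-Glo luminescence, with DMSO as full viability and medium alone as none.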
# KB-V1 MDR tox: qHTS assay for MDR1-selective chemotherapeutics: Primary screen using the drug-selected MDR subline cells KB-V1; Potency, µM (top dose mostly 46.1 µM), usual class: cytotoxic; KB-V1 MDR cells viability, CellTiter-Glo, 72 h; 400,000 compounds, 3.4% hits; further: nearly all actives have a fitted effect of over 60% in size
#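 Readout: CellTiter-Glo luminescence, 10 min after addition. Cells: KB-V1 MDR subline, 72 h at 37 degrees C with compound. Analysis: corrected, normalized data fitted to concentration-effect curves.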
# HT1080-NT tox: qHTS for induction of synthetic lethality in tumor cells producing 2HG: qHTS for the HT-1080-NT fibrosarcoma cell line; Potency, µM (series often up to 46.1 µM), usual class: cytotoxic; 360,000 compounds, 1.6% hits; AID 686970, 2013; HT-1080-NT fibrosarcoma viability, CellTiter-Glo ATP luminescence, 48 h;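 further: NT is the 2HG producing partner of a matched IDH1 knockdown line; nearly all actives have a fitted effect of over 55% in size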
#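 HT-1080-NT fibrosarcoma cells (2HG-overproducing), 750 cells/well in RPMI with 5% FBS, dosed after 2 h and incubated 48 h at 37C. CellTiter-Glo luminescence normalized to DMSO and no-cell wells; concentration-response curves fitted and classed.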
# A number is an active result; . = inactive; ? = inconclusive; / = not tested or not shown; ! = not confirmed by another sample. The call rests on the fitted dose curve; in most records, active means well fitted curve in the direction sought with a large enough effect; inconclusive means small, poorly fitted or top-dose-only effect, or another doubt; inactive means no such curve, though single readings can be large; an effect the other way counts as inactive or inconclusive.
SMILES,KB-3-1 tox,HT1080 IDH1KD tx,KB-V1 MDR tox,HT1080-NT tox
O=c1[nH]c2cccc(Cl)c2n(CCNc2ncc(C(F)(F)F)cc2Cl)c1=O,?,?,?,23µM
Cc1ccc(Nc2nc(N)c([N+](=O)[O-])c(NCc3ccco3)n2)cc1,?,?,?,.
CC(=O)c1ccc(NC(=O)c2cn(-c3ccccc3)nc2-c2ccc(Br)cc2)cc1,.,/,?,/
COc1cccc(N/C(SCc2cccc([N+](=O)[O-])c2)=C(/C#N)C(N)=O)c1,.,16µM,?,?
CCCCCOc1ccc(CSC(=N)N)cc1[N+](=O)[O-],?,16.4µM,18.4µM,20.6µM
COCCn1c(C)cc(O)c(C(c2ccccc2)N2CCN(c3ccccc3)CC2)c1=O (configuration not stated),.,/,.,/
CN(C)S(=O)(=O)c1ccc(N2CCCC2)c(C(=O)Nc2ccc(F)cc2F)c1,.,.,.,.
COc1ccccc1OCc1ccc(C(=O)N2N=C(C(F)F)CC2(O)C(F)F)o1 (configuration not stated),.,.,16µM,.
COc1ccc(CNC(=O)c2cc(S(=O)(=O)N3CCCCC3)ccc2Cl)cc1OC,.,.,.,9.2µM
CCCCn1c(=O)nc2n(-c3ccc(Cl)cc3)c3ccccc3cc-2c1=O,.,.,8.2µM,.
Cc1ccc(OCCCSc2nc(-c3ccc(C(C)(C)C)cc3)nc3cc(=O)[nH]n23)cc1C,.,/,.,/
CC(C)C[C@@H](CN1CCC[C@@H]1CN1C(=S)NC[C@@H]1Cc1ccccc1)N1C[C@H](Cc2ccc(O)cc2)N(CC2CCCCCC2)C1=S,?,18µM,?,?
Cc1ccc(S(=O)(=O)c2c(N)n(/N=C/c3ccco3)c3nc4ccccc4nc23)cc1,.,.,.,.
Cc1ccc(N(CC(=O)Nc2ccc3c(c2)OCCO3)S(=O)(=O)c2c(C)noc2C)cc1,.,.,?,.
COC(=O)[C@@]12C[C@@H](CC(=O)NCCc3ccccc3OC)C(=O)N(Cc3ccco3)C1=CCC(C)(C)C2,.,?,14.6µM,?
CCc1ccc(S(=O)(=O)NCc2ccc(C(=O)NCCN(Cc3ccccc3)C(C)C)cc2)cc1,.,16.4µM,?,?
CSC1=NC(C(Cl)(Cl)Cl)N=C(c2ccccc2)N1 (configuration not stated),3.3µM,21µM,5.8µM,?
O=C(Nc1cccc(NC(=O)c2ccc([N+](=O)[O-])o2)c1)c1ccco1,?,10µM,?,18µM
O=C(c1ccc(CSc2nc3ccncc3n2Cc2cccc(F)c2)cc1)N1CCCCC1,?,/,.,/
O=C1CCn2c1c(O)c1ccccc1c2=O,?,.,?,.
Nc1c(-c2ccccc2)cnn1-c1cccc(C(F)(F)F)c1,.,.,.,.
Cc1c(C(=O)Nc2ccccc2-c2ccccc2)cccc1[N+](=O)[O-],.,.,15µM,.
c1coc(CNc2nc(NCc3ccco3)c3ccccc3n2)c1,.,/,.,/
COc1cc2c3c(c1OC)-c1cc4c(cc1CC3(C#N)N(C(=O)c1ccccc1)CC2)OCO4 (configuration not stated),.,.,3.3µM,.
COc1ccc(OC)c(CNC(=O)COc2cc(=O)n(C)c3ccccc23)c1,.,.,18µM,.
SMILES,KB-3-1 tox,HT1080 IDH1KD tx,KB-V1 MDR tox,HT1080-NT tox
COc1ccccc1C(=O)NCC(=O)OCC(=O)Nc1cccc(S(=O)(=O)N(C)C)c1,.,.,.,.
COc1cccc(C(=O)O/N=C(\N)c2ccccn2)c1OC,.,.,.,.
Cc1ccc2nc(NCc3ccccc3)[nH]c2c1,5.17µM,3.66µM,5.8µM,5.8µM
Cc1cc(F)ccc1NC(=O)Cn1cc(S(=O)(=O)NC(C)C)c(S(=O)(=O)NC(C)C)c1,.,/,.,/
O=C(Nc1c(C(=O)c2ccc(F)cc2)oc2ccccc12)c1cc(-c2ccccc2)on1,.,/,.,/
O=C1COc2ccc(C(=O)CSc3nc4ccccc4c(=O)n3-c3ccc(Cl)c(Cl)c3)cc2N1,.,.,?,.
C=CCn1c(SCC(=O)Nc2cc(C)nn2-c2ccccc2)nnc1C1CCCCC1,.,.,5.8µM,.
COCCOC(=O)c1[nH]c2c(c1C)C(=O)CC(c1cccs1)C2 (configuration not stated),1.8µM,4.6µM,1.5µM,?
O=C(CC[C@H]1O[C@@H](n2ccc(=O)[nH]c2=O)[C@H](O)[C@@H]1O)N[C@@H](Cc1ccccc1)C(=O)NCC1CCCO1 (some centres not stated),.,.,7.3µM,?
CCc1cc2c(=O)n(CC(C)C)cnc2s1,.,.,?,.
